# Source: PubChem BioAssay
# Calls of active or inactive are those of the source. Unless noted, how the calls were made is not given here.
# What was measured:
# [1] = compound effects on lung adenocarcinoma cell viability – A549, calcein-AM fluorescence, 48 h, basal, profiling panel (AID 1162); settings: higher = more signal; further: test concentration not given here
# [2] = compound effects on differentiated 3T3-L1 adipocyte viability – cell-based, 3T3-L1 adipocytes, calcein-AM fluorescence, 48 h, basal, profiling panel (AID 1163); settings: 3T3-L1 adipocytes viability, higher = more signal; further: test concentration not given here
# [3] = compound effects on hepatocellular carcinoma cell viability – HepG2, calcein-AM fluorescence, 48 h, basal, profiling panel (AID 1164); settings: higher = more signal; further: test concentration not given here
# [4] = compound effects on multiple myeloma cell viability – MM1S, calcein-AM fluorescence, 48 h, basal, profiling panel (AID 1165); settings: higher = more signal;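 further: viability of MM1S multiple myeloma cells under basal unstimulated conditions; test concentration not given here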
# [5] = calcein-AM signal in unstimulated myeloma cells – cell-based, calcein-AM fluorescence, 48 h, PK04 Diversity Set, profiling panel (AID 1166); settings: RPMI8226 myeloma viability, higher = more signal;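 further: cells grown under basal conditions without added stimulus; test concentration not given here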
# [6] = JC-1 mitochondrial signal, unstimulated HepG2 cells – cell-based, JC-1 fluorescence, 24 h, 100 nL compound, profiling panel (AID 1167); settings: HepG2 mitochondrial potential, higher = more signal; further: test concentration not given here
# [7] = JC-1 mitochondrial signal, unstimulated adipocytes – cell-based, JC-1 fluorescence, 3T3-L1 adipocytes, 24 h, 100 nL compound, profiling panel (AID 1168); settings: JC-1 mitochondrial fluorescence, higher = more signal, called active from +8 up or from −8 down; further: test concentration not given here
# [8] = JC-1 mitochondrial signal, unstimulated myeloma cells – cell-based, JC-1 fluorescence, RPMI8226, 24 h, 100 nL compound, profiling panel (AID 1169); settings: JC-1 mitochondrial potential fluorescence, higher = more signal; further: test concentration not given here
# [9] = JC-1 mitochondrial signal, unstimulated MM1S myeloma – cell-based, JC-1 fluorescence, 24 h, 100 nL compound, profiling panel (AID 1170); settings: MM1S mitochondrial potential, higher = more signal; further: test concentration not given here
# [10] = resazurin metabolic signal in A549 cells – cell-based, resazurin fluorescence, 24 h, PK04 Diversity Set, profiling panel (AID 1171); settings: A549 viability, higher = more signal, called active from +8 up or from −8 down; further: test concentration not given here
# [11] = resazurin metabolic signal in HepG2 cells – cell-based, resazurin fluorescence, 24 h, PK04 Diversity Set, profiling panel (AID 1172); settings: HepG2 viability, higher = more signal; further: test concentration not given here
# [12] = budding yeast growth changes without added modifier – OD600, strain BY4716, 24 h, basal condition, primary screen (AID 1173); settings: S. cerevisiae BY4716 growth, OD600, 24 h; higher = more signal, called active from +8 up or from −8 down
# [13] = viability profiling in MM1S myeloma cells – cell-based, resazurin fluorescence, basal, 24 h, PK04 Diversity Set, profiling panel (AID 1174); settings: higher = more signal, called active from +8 up or from −8 down; further: test concentration not given here
# [14] = molecular target: Dihydroorotate dehydrogenase (quinone), mitochondrial (Plasmodium falciparum (isolate 3D7)) (UniProt Q08210); assay: inhibition of P. falciparum DHODH – biochemical, C-terminal His tag, absorbance 600 nm, primary screen (AID 1175); settings: PfDHODH enzyme, DCIP absorbance 600 nm; higher = more signal, called active from +8 up or from −8 down;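 further: recombinant parasite enzyme with a five histidine tag at its C terminus; test concentration not given here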
# [15] = inhibition of PAO1 biofilm formation – strain PAO1, LB-PBS medium, absorbance 600 nm, primary screen (AID 1176); further: test concentration not given here; settings: P. aeruginosa PAO1 growth/biofilm, A600, 12 h; higher = more signal
# [16] = growth modulation of vineyard yeast isolate – strain RM11-1a, OD600, basal, 24 h, primary screen (AID 1177);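 further: cultures grown under basal conditions with no added stressor; test concentration not given here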; settings: S. cerevisiae RM11-1a growth, OD600, 24 h; higher = more signal, called active from +8 up or from −8 down
# [17] = growth of efflux-deficient E. coli DRC39 – strain DRC39, OD650, 24 h, E. coli filamentation inducers, primary screen (AID 1178);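 further: growth measured as culture turbidity by optical density at 650 nm; test concentration not given here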; settings: E. coli DRC39 acrAB, higher = more signal, called active from +8 up or from −8 down
# [18] = growth of efflux-deficient E. coli DRC39 – strain DRC39, OD650, 48 h, E. coli filamentation inducers, primary screen (AID 1179);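 further: screen aims at cell division blockers that make cells filament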; settings: E. coli DRC39 delta-acrAB growth, higher = more signal, called active from +8 up or from −8 down
# [19] = viability profiling in RPMI8226 myeloma cells – cell-based, resazurin fluorescence, basal, 24 h, PK04 Diversity Set, profiling panel (AID 1180); settings: higher = more signal;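 further: RPMI8826 multiple myeloma cell line at 5000 cells per well; test concentration not given here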
# [20] = molecular target: E3 ubiquitin-protein ligase XIAP (Homo sapiens) (UniProt P98170); assay: small molecules binding XIAP protein – biophysical, small-molecule microarray, fluorescence 635 nm, primary screen (AID 1181); settings: higher = more signal;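 further: score merges 667 nm emission and signal to noise over triplicate slides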
# E3 ubiquitin-protein ligase XIAP (Homo sapiens), sequence (P98170 whole entry, looked up): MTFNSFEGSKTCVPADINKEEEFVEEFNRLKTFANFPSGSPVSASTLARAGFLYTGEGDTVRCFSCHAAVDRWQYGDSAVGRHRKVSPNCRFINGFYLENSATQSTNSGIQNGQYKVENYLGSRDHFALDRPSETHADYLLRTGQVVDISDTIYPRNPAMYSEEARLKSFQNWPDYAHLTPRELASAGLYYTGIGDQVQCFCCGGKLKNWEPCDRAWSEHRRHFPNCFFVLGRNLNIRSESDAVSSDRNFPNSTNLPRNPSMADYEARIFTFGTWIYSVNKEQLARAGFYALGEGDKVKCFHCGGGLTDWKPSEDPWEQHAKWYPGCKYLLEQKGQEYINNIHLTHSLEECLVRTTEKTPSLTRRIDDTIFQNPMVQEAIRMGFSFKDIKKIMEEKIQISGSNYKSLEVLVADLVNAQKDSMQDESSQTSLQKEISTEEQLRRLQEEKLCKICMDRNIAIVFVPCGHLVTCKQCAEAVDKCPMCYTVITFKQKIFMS
# Dihydroorotate dehydrogenase (quinone), mitochondrial (Plasmodium falciparum (isolate 3D7)), sequence (Q08210 whole entry, looked up): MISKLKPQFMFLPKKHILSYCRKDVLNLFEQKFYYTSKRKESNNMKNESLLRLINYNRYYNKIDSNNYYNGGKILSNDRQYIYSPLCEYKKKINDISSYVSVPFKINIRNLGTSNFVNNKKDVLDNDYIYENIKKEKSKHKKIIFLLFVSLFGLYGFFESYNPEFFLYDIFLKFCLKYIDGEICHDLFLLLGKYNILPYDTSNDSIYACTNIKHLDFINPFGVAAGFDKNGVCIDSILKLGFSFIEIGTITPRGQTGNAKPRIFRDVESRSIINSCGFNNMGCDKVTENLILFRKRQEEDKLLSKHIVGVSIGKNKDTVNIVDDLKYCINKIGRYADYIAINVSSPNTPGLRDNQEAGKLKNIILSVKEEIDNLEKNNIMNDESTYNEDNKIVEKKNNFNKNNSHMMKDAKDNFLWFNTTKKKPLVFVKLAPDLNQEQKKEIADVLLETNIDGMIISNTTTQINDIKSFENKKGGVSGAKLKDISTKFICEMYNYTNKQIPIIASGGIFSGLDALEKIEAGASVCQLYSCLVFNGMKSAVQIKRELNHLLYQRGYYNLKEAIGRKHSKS
SMILES,z-score [1],z-score [2],z-score [3],z-score [4],z-score [5],z-score [6],z-score [7],z-score [8],z-score [9],z-score [10],z-score [11],z-score [12],z-score [13],composite z-score [14],z-score [15],z-score [16],z-score [17],z-score [18],z-score [19],composite z-score [20]
C=CCN1C(=O)[C@@]2(CCS(=O)(=O)c3ccccc3)N=C(c3ccc(OCCCO)cc3)O[C@H]2c2ccccc21,0.0843,0.473,0.684,-0.786,-2.05,-0.692,1.79 (inactive),-0.995,0.0237,-0.812 (inactive),-0.436,0.698 (inactive),-0.427 (inactive),-0.218 (inactive),0.563 (inactive),1.45 (inactive),-0.0209 (inactive),0.242 (inactive),-2.12,-0.0421
O=C1N(Cc2ccccc2)c2ccccc2[C@@H]2OC(c3ccc(OCCCO)cc3)=N[C@]12Cc1ccccc1,-1.43,1.24,-1.98,-3.26,-4.42,-1.11,0.983 (inactive),-1.37,-0.884,-1.72 (inactive),-0.408,-0.87 (inactive),-3.68 (inactive),1.07 (inactive),1.25 (inactive),2.06 (inactive),1.29 (inactive),0.259 (inactive),-2.78,-0.0749
CCCC[C@@H]1C[C@H]1[C@@H](NC(=O)c1ccccc1)c1ccc(C(F)(F)F)cc1,-1.46,-0.999,-0.959,0.256,-0.372,0.494,-0.259 (inactive),0.677,-1.24,-0.0143 (inactive),1.09,0.628 (inactive),0.142 (inactive),0.573 (inactive),0.479 (inactive),0.176 (inactive),0.1 (inactive),0.155 (inactive),0.329,-0.369
C=C(COC)C(=O)CC[C@@H](OC(=O)c1cccnc1)c1ccc(OCCO)cc1,-0.1,-0.486,-0.419,-2.55,-1.29,-1.89,0.42 (inactive),0.829,-0.374,-0.284 (inactive),0.379,-16 (active),0.556 (inactive),-3.49 (inactive),0.178 (inactive),-0.499 (inactive),0.864 (inactive),0.441 (inactive),0.221,-0.184
C=C(COC)/C(=C/C[C@H](OC(C)=O)c1ccc(OCCO)cc1)c1cc(C(=O)OC)ccc1OC,1.82,0.852,0.883,-1.01,0.598,2.6,1.57 (inactive),0.0179,-0.444,1.47 (inactive),1.26,0.147 (inactive),0.901 (inactive),-2.16 (inactive),0.838 (inactive),-0.957 (inactive),1.94 (inactive),1.37 (inactive),1.46,-0.345
O=c1n(-c2ccccc2)c(=O)n2n1CC(COc1ccccc1)=C([C@H](O)CCc1ccccc1)[C@@H]2CO,-0.0498,0.725,0.787,-1.44,-2.34,-1.2,0.0027 (inactive),0.0482,-1.98,-0.962 (inactive),-0.633,-2.28 (inactive),-0.83 (inactive),-1.09 (inactive),-0.0126 (inactive),-3.02 (inactive),1.24 (inactive),0.395 (inactive),-0.0454,-0.472
COC(=O)[C@@]1(Cc2ccc(OC)cc2)[C@H]2c3cc(C(=O)N4CCCC4)n(Cc4cccc5ccccc45)c3C[C@H]2CN1C(=O)c1ccccc1,-0.249,-0.305,1.39,-0.47,-0.718,2.15,-0.198 (inactive),-0.427,-1.26,-0.506 (inactive),-0.18,1.07 (inactive),-0.619 (inactive),0.237 (inactive),-0.362 (inactive),1.08 (inactive),0.24 (inactive),0.277 (inactive),0.0686,0.5
